Results filed as inconclusive are left out. Active and inactive are the calls of the source. The call rests on the fitted dose curve; in most records, active means well fitted activation curve with a large enough effect in the repeat runs; inconclusive means weak or mixed curves; inactive means flat fitted curve, though single readings scatter. Residues, ends and D or L forms follow the SMILES beside them.
Biological target: Nuclear receptor subfamily 1 group I member 2 (Homo sapiens) (UniProt O75469)
Experiment: Human pregnane X receptor (PXR) activation by small molecules, qHTS assay (AID 1346985); further: nearly all actives have a fitted effect of over 40% in size
Conditions: DPX-2 HepG2 CYP3A4-luciferase, 24 h; series mostly up to 38.3 µM; activation: at the top concentration
Source text: National Center for Advancing Translational Sciences [NCATS]
NIH Chemical Genomics Center [NCGC]
U.S. Environmental Protection Agency [EPA]
National Institutes of Environmental Health Sciences [NIEHS]
National Toxicology Program [NTP]
The Pregnane X receptor (PXR), a ligand activated nuclear receptor plays a critical role in the regulation of genes involved in drug metabolism and transporters. Activation of PXR may be involved in the unwanted adverse drug-drug interactions. […] Therefore, identification of compounds with the potential for PXR activation can be of importance in improving the efficacy of drugs with less toxicity and avoiding drug-drug interactions.
DPX-2 (Puracyp, Inc.) cell lines, used for screening against human PXR activation has HepG2 cells co-transfected with a PXR response element and a luciferase construct containing CYP3A4 promoter. Increase in luciferase activity can be used to identify the compounds that activate the PXR pathway.
DPX-2 cells were dispensed at 2,000 cells per well in 5uL of assay medium into white, solid-bottom 1536-well plates using a Multidrop Combi dispenser (Thermo Scientific). The assay plates were incubated at 37C for 5hr before transferring 23nL of test compounds dissolved in DMSO and positive control via Pintool station (Wako). The assay plates were incubated at 37C for 24hr. Then 5ul One-Glo assay reagent (Promega) was added to each plate by a Flying Reagent Dispenser (FRD, Aurora Discovery) and following 30 min incubation at room temperature, luciferase activity was quantified on a ViewLux plate reader (Perkin Elmer).
On the % scale 0 is the no-effect control and ±100 the full control effect; potency means the concentration at half of the fitted maximal effect.

SMILES | activation | Potency
O=c1cc[nH]c(=S)[nH]1 | 0.028% (inactive) | –
NC(N)=O | 2.5% (inactive) | –
CCCCC(CC)COC(=O)/C=C/c1ccc(OC)cc1 (configuration not stated) | 12.8% (inactive) | –
O=c1ccc2ccccc2o1 | -2.98% (inactive) | –
OC(Cn1cncn1)(Cn1cncn1)c1ccc(F)cc1F | 2.39% (inactive) | –
CC1(C)[C@@H]2CC[C@@]1(C)C(=O)C2 | -0.257% (inactive) | –
C[C@]12C=CC(=O)C=C1CC[C@@H]1[C@@H]2[C@@H](O)C[C@@]2(C)[C@H]1CC[C@]2(O)C(=O)CO | 20.6% (inactive) | –
O=C(O)CCCCC(=O)O | -4.56% (inactive) | –
CC(O)C(=O)O (configuration not stated) | 20.4% (inactive) | –
c1ccc2[nH]ccc2c1 | -4.51% (inactive) | –
Nc1ccc(C(=O)O)cc1 | 9.93% (inactive) | –
Cc1cc(=O)[nH]c(=S)[nH]1 | 4.63% (inactive) | –
O=C(O)c1cc(N=Nc2ccc(S(=O)(=O)Nc3ccccn3)cc2)ccc1O | 4.29% (inactive) | –
O=C1CN(/N=C/c2ccc([N+](=O)[O-])o2)C(=O)N1 | 0.895% (inactive) | –
CCCCCCCCCCCCCCCC(=O)O | -2.27% (inactive) | –
O=C(c1ccccc1)C(O)c1ccccc1 (configuration not stated) | 2.97% (inactive) | –

SMILES | activation | Potency
CCCC(O)C(CC)CO (configuration not stated) | -1.71% (inactive) | –
Cc1ccccc1C(OCCN(C)C)c1ccccc1 (configuration not stated) | 7.09% (inactive) | –
CC(O)CO (configuration not stated) | 4.55% (inactive) | –
Cn1cc[nH]c1=S | 0.915% [at 17.1 µM] (inactive) | –
CC(C)(Oc1ccc(C2CC2(Cl)Cl)cc1)C(=O)O (configuration not stated) | -2.63% (inactive) | –
O=C(O)CCC(=O)O | 7.71% (inactive) | –
CCOc1ccc(NC(=O)CC(C)O)cc1 (configuration not stated) | 11.9% (inactive) | –
CC(=O)OCC(COC(C)=O)OC(C)=O | -2.09% (inactive) | –
CCCCOC(=O)CC(CC(=O)OCCCC)(OC(C)=O)C(=O)OCCCC | – | 25.1 µM (active)
COC(=O)[C@H](Cc1ccccc1)NC(=O)[C@@H](N)CC(=O)O (H-Asp-Phe-OMe) | – | inactive
NC(=O)c1ccccc1O | -10.8% (inactive) | –
CCCC(CCC)C(=O)O | -9.33% (inactive) | –
Cc1cn([C@H]2C[C@H](N=[N+]=[N-])[C@@H](CO)O2)c(=O)[nH]c1=O | – | inactive
CC(O)CN(CCN(CC(C)O)CC(C)O)CC(C)O (configuration not stated) | -5.62% (inactive) | –
C/C=C/c1ccc(OC)cc1 | 3.02% (inactive) | –
CC(C)[C@@H]1CC[C@@H](C)C[C@H]1O | 2.85% (inactive) | –
